About 79,000 compounds went through this panel and 15% of them were active in at least one assay; those are over-represented in the sample as a whole. Cut-off read from the data, not from the text of the source: active = growth inhibition above about 70%; inactive = the rest.
How the values were obtained:
[1] = NCI Yeast Anticancer Drug Screen. Data for the rad50 strain (AID 155);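 note: 0% = growth of vehicle-only cultures of the same strain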; conditions: S. cerevisiae rad50 strain growth inhibition; at 50.0 µM; stronger effect = higher value
Summary of the method: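 DNA repair mutant yeast, compound exposure, growth read-out; inhibition is taken relative to vehicle.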

[2] = NCI Yeast Anticancer Drug Screen. Data for the mec2-1 strain (AID 157); conditions: S. cerevisiae mec2-1 strain, at 50.0 µM, stronger effect = higher value
Summary of the method: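 Vehicle-treated cultures served as reference for growth inhibition of compound-exposed mec2-1 yeast.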

[3] = NCI Yeast Anticancer Drug Screen. Data for the sgs1 mgt1 strain (AID 161);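 note: 0% = growth of cultures given vehicle only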; conditions: S. cerevisiae sgs1 mgt1 strain, at 50.0 µM, stronger effect = higher value
Summary of the method: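 Genetically altered yeast, compound exposure, growth inhibition relative to vehicle.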

[4] = NCI Yeast Anticancer Drug Screen. Data for the cln2 rad14 strain (AID 165);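 note: 0% = growth equal to vehicle treated cultures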; conditions: S. cerevisiae cln2 rad14 strain, at 50.0 µM, stronger effect = higher value
Summary of the method: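 Each compound was tested on cln2 rad14 yeast. Inhibition of growth was calculated against vehicle-exposed controls.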

[5] = NCI Yeast Anticancer Drug Screen. Data for the bub3 strain (AID 167); conditions: S. cerevisiae bub3 mutant strain, at 50.0 µM, stronger effect = higher value
Summary of the method: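 In this screen, a yeast mutant lacking normal mitotic checkpoint function is challenged with compound. Relative growth versus vehicle gives the inhibition value.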

[6] = NCI Yeast Anticancer Drug Screen. Data for the mlh1 rad18 strain (AID 175); conditions: S. cerevisiae mlh1 rad18 strain growth inhibition; at 50.0 µM; stronger effect = higher value
Summary of the method: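 Vehicle-treated cultures served as the reference for growth inhibition in a yeast strain carrying DNA damage repair alterations exposed to each compound.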

Measured: growth inhibition

CCc1cc(CCC(=O)Nc2ccccc2[N+](=O)[O-])[nH]c(=S)n1
inactive: [1] -10.6% | [2] -20.8% | [3] 11.3% | [4] 12% | [5] -14.3% | [6] -11.2%

CC(C)C1CSC2N1C(=O)C2(OCc1ccccc1)C1CC1 (centres undefined)
inactive: [1] 3.3% | [2] -22.4% | [3] -3.2% | [4] -16.2% | [5] -20.1% | [6] 9.1%

NC(=O)N/N=C1\CC2CCC1C2Cl (centres undefined)
inactive: [1] -0.05% | [2] -1.35% | [3] -5% | [4] -0.45% | [5] -13.7% | [6] -14.8%

C/C(=N\NC(=S)N1CCN(c2ncccn2)CC1)c1ccccn1
inactive: [1] -2.4% | [2] -7.1% | [3] -6.8% | [4] -21.8% | [5] 9.35% | [6] 4.2%

CC(C)C1CCC(O)CC1 (centres undefined)
inactive: [1] -14.5% | [2] 1.9% | [3] -3.55% | [4] -32.2% | [5] 10.3% | [6] 9.05%

Nc1ccc(C(=O)NN2C(=O)C(Cl)C2c2cccc(O)c2)cc1 (centres undefined)
inactive: [1] -4.45% | [2] -41.7% | [3] -35.1% | [4] -14.2% | [5] 4.3% | [6] -6.55%

CC(=O)Nc1c(Cl)c(Cl)c2c(c1Cl)Cc1cc([N+](=O)[O-])ccc1-2
inactive: [1] 9.2% | [2] -12.8% | [3] 7.6% | [4] -9.1% | [5] 3.15% | [6] 2.1%

O=[N+]([O-])c1ccc(S(=O)(=O)c2ccc(N=Cc3ccc(C=Nc4ccc(S(=O)(=O)c5ccc([N+](=O)[O-])cc5)cc4)cc3)cc2)cc1
inactive: [1] 6.85% | [2] 3.25% | [3] 1.15% | [4] -5.45% | [5] -4.55% | [6] -5.85%

c1ccc(-c2c(-c3ccc4c(c3)CCCC4)c(-c3ccccc3)c3c(c2-c2ccccc2)-c2cccc4cccc-3c24)cc1
inactive: [1] -4.15% | [2] 2.8% | [3] -2.45% | [4] 13.3% | [5] -2.9% | [6] 2.75%

C1CCN(/N=N/c2nn[nH]n2)CC1
inactive: [1] -2.3% | [2] 6.55% | [3] -2.8% | [4] -23% | [5] 3.9% | [6] -0.7%

O=C(O)CNC(=O)c1ccc2cc(C(=O)N3CC(CCl)c4ccc([N+](=O)[O-])cc43)[nH]c2c1 (centres undefined)
inactive: [1] -6.45% | [2] -4% | [3] -3.95% | [4] -0.1% | [5] -34.3% | [6] -35%

CC(NC(=O)c1ccccc1)C(=O)O (centres undefined)
inactive: [1] 25.4% | [2] -6.4% | [3] -26.6% | [4] -24.2% | [5] 0.6% | [6] 27.7%

C=CC1CC1(Cl)Cl (centres undefined)
inactive: [1] -10.9% | [2] 12.8% | [3] -4.75% | [4] -50.2% | [5] 0.5% | [6] 11.7%

O=C(Nc1ccc([N+](=O)[O-])c2c1C(=O)c1ccccc1C2=O)c1ccccc1
inactive: [1] -7.7% | [2] -12.1% | [3] -5.95% | [4] -43.4% | [5] 10.1% | [6] -2.9%

COc1cccc2c1C(=O)OC2c1cccc2ccccc12 (centres undefined)
inactive: [1] 10.5% | [2] -7.45% | [3] 7.25% | [4] 28.2% | [5] 4.3% | [6] 16%

C=CCOc1ccc(Cl)cc1Br
inactive: [1] -1.8% | [2] -4.6% | [3] -2.65% | [4] -46.6% | [5] -3.35% | [6] -7.8%

COc1ccc(C(CC(=O)O)c2cc3c(cc2OC)OCO3)cc1 (centres undefined)
inactive: [1] -4% | [2] -9.85% | [3] 3.8% | [4] 0.25% | [5] 1.1% | [6] -1.75%

Cc1c(C#N)c2n(c1C)CC(=O)N2
inactive: [1] 7.85% | [2] 0.45% | [3] 2.8% | [4] -0.85% | [5] -20.4% | [6] -33.9%

COc1cc(O)c2c(=O)c(O)c(-c3ccc(O)c(O)c3)oc2c1
inactive: [1] 3.15% | [2] -24.1% | [3] 13.7% | [4] 9.05% | [5] -11.8% | [6] -10.6%

Cc1[nH]c2c(C)ccc(C)c2c1CC(=O)O
inactive: [1] 29.7% | [2] -15.1% | [3] -40.8% | [4] 17.1% | [5] -24.1% | [6] 10.2%

Clc1cccc(-c2sc(-c3cccs3)cc2Cc2cccs2)c1
inactive: [1] -42.8% | [2] -39.8% | [3] -29.4% | [4] 2.2% | [5] -9.2% | [6] -14.5%

Cc1nnc2cc(C(=O)O)c3ccccc3n2c1=O
inactive: [1] -28.6% | [2] -30.6% | [3] -13.4% | [4] -30.6% | [5] -20.1% | [6] -31.8%

BrCCCCCOc1ccc(-c2c3ccccc3c(-c3ccc(OCCCCCBr)cc3)c3ccccc23)cc1
inactive: [1] 11.4% | [2] 18.1% | [3] 12.8% | [4] 0.05% | [5] -12.9% | [6] 12.8%

CCCSc1ccc2c3c(cccc13)C(=O)OC2=O
inactive: [1] 47.5% | [2] 42.9% | [3] 46% | [4] 45.6% | [5] 57.7% | [6] 27.5%

CC(C)(C)N=Cc1ccccc1[O-].CC(C)(C)N=Cc1ccccc1[O-].[Co+2]
inactive: [1] 4% | [2] 7.9% | [3] -14.5% | [4] 0.25% | [5] 3.6% | [6] -5.85%

CCCCCCC(c1ccc(N(C)C)cc1)c1ccc(N(C)C)cc1
inactive: [1] -6.95% | [2] 15.7% | [3] -4.45% | [4] 13.1% | [5] 24.9% | [6] 29.9%

COC1OC(OC)c2cc([N+](=O)[O-])ccc21 (centres undefined)
inactive: [1] 9.9% | [2] 17.3% | [3] 18.1% | [4] 23.2% | [5] -11.1% | [6] 50.2%

O=C1c2ccccc2C(=O)c2c(Cl)cccc21
inactive: [1] 56.6% | [2] 4.7% | [3] -19.2% | [4] -39.5% | [5] -9.35% | [6] 7.35%

CC(NC(=O)CN)C(=O)O (centres undefined)
inactive: [1] -43.4% | [2] -8.55% | [3] -8.45% | [4] -22.6% | [5] 5.15% | [6] 4.4%

C=C1SC(=Nc2ccc(Cl)cc2)N(c2nc(Cl)nc(Cl)n2)C12CCCCC2
inactive: [1] -16.4% | [2] -21.1% | [3] 19.4% | [4] 14% | [5] 10.2% | [6] 20.6%

COc1ccc(C/C=N/Nc2ccc([N+](=O)[O-])cc2[N+](=O)[O-])cc1OC
inactive: [1] 1.7% | [2] -8.05% | [3] -2.3% | [4] 3.45% | [5] -6.3% | [6] -0.55%

CN1C(=O)n2c(nc3ccccc32)C(N2CCOCC2)(N2CCOCC2)C1=O
inactive: [1] 44% | [2] 56.4% | [3] 62.9% | [4] 29.9% | [5] 31.4% | [6] 45.8%

N#Cc1c(N2CCCC2)ncn(Cc2ccccc2)c1=S
inactive: [1] -10.9% | [2] -15.1% | [3] -8.4% | [4] -25.1% | [5] -5.1% | [6] -0.2%

Cc1ccc(S(=O)(=O)OC(c2ccc(Cl)cc2)C(F)(F)F)cc1 (centres undefined)
inactive: [1] 7.55% | [2] -22.6% | [3] -0.55% | [4] 21.9% | [5] 3.45% | [6] 17.8%

C1CCCCC2(CCCCCCCCC3(CCC1)OCCO3)OCCO2
inactive: [1] -2% | [2] -21.2% | [3] -8.5% | [4] 25.6% | [5] 1.1% | [6] -5.25%

CCOC(=O)CC(=O)CC
inactive: [1] 8.5% | [2] -16.6% | [3] -18.8% | [4] 7.55% | [5] -6.45% | [6] 3.25%

CN1CC(c2ccccc2)=Cc2c1ccc(N)c2N=N
inactive: [1] -13.3% | [2] -29.2% | [3] -0.3% | [4] 15.6% | [5] 12.8% | [6] 0.15%

CC1(C)C2CCC(=O)C1C(OCc1ccccc1)C2 (centres undefined)
inactive: [1] -22.1% | [2] 15.7% | [3] -21.1% | [4] -0.85% | [5] -11.6% | [6] -47.4%

CC(C)(C)CC(C)(C)c1cc2c(O)c(c1)Cc1cc(C(C)(C)CC(C)(C)C)cc(c1O)Cc1cc(C(C)(C)CC(C)(C)C)cc(c1O)Cc1cc(C(C)(C)CC(C)(C)C)cc(c1O)Cc1cc(C(C)(C)CC(C)(C)C)cc(c1O)Cc1cc(C(C)(C)CC(C)(C)C)cc(c1O)C2
inactive: [1] 7.4% | [2] 3.05% | [3] 18.4% | [4] 18.9% | [5] 4.95% | [6] 9.55%

Reference: PubChem BioAssay (NCI)
